# Measurements reported in the supplement of paper PMC6555819.
# Tested on: LXRa homodimer (NR concentration 270 nM)
# Assay: PBM binding z-score (relative to random genomic background probes); higher = stronger binding; sequences stand for … in GC…GCGATTGACAGCGTAGAATGAAGG
# Method in brief: (§1)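 The probes on custom Agilent 4×180K protein-binding microarrays were double-stranded, with 34-nt variable regions bearing direct-repeat seeds, single-nucleotide variants, half-site ablations and random human genomic background sequences. Incubation lasted 1 h with ligand-free nuclear receptor dimers in PBS pH 7.4, 2% milk, 0.02% Triton X-100, 1 mM DTT, 0.2 mg/mL BSA and 0.4 mg/ml salmon testes DNA. Antibodies against each partner (one per run) detected bound dimers, and fluorescence scans were regression-normalized. Binding z-scores take the random background probes as reference.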
row,Sequence,PBM binding z-score
1,GGAACGAGGGCAAAGCTGATAGCATCTGTCGACG,-0.605
2,CCTAGCAGGACAATCTGGGTCACTCAAGGCTTGA,-0.28
3,CGAACGAGGGCATGAGTCGATAGCAAATGCCGAT,-0.569
4,TAGCCTAGGTCATGCGGGCCAGTAAAGTGTCGGC,-0.0418
5,CGTTACGGGTCACTGACAGGTTATAGCATTTGGA,0.216
6,AGAATCAGGTTACCAAAGATCAGGGAAACGCTTG,-0.14
7,CCTACTGGGCCAAAAAGGTCATCGATGCCGATAA,2.69
8,ATATGTACGTTAAGGGTCATTCAGGTTGGTTCGC,2.57
9,TCTCGGAGGATACGAAGGTCAGAGCTTTCCAGAG,-0.0784
10,TCATATAGGTAAAGGTGAAAGTGGAACGATATGA,-0.0893
11,CCTGCTAGGTCAATGGCCAGCTAAAGCAGCTCGC,-0.17
12,TCGGACAGGTGAAGGTAACTCAGGTACGCAGTCG,0.174
13,TCATATAGGTAAAACGTGAAAGTCGGTGTGGTAA,0.37
14,GCAGACAGGTGAAACGCAGGTAACTCACGGTGGC,-0.449
15,CGTCCAAGGTCAGAGAGGTCAGGGAATGCCGAGT,3.24
16,GCTCGGAGGACAAGCTCAGAGCTTTGTCCGTAGA,-0.935
17,TGTAGTTGGTCACGGAGGTCACACACGACGGGTA,2.52
18,CAAACTAGGTCAAGAGGTCACAGTCCGCTTCCCG,4.4
19,CAAACTAGGTCAAGAGGTCGAAGTCCGCTTCCCG,1.22
20,GCCTACGGGTCAAAGGTTATAGCATGAATAGAAT,0.447

row,Sequence,PBM binding z-score
1,TAGCCTAGGTCATGGGCCAGCATACCACGCGAAC,0.0336
2,CGAACTGGGTCATCCAGGACAGTGAATACATTGA,0.0995
3,CCAGACAGGTGAAAGATAACTCAGTCTGGTACGC,-0.199
4,CCTACTGGGCCATCAGGTCATTGTTATCAACGTT,1.14
5,CGAACTAGGACAAGGACAGTGAATCTCCGCACGC,-0.152
6,CAGCCTAGGTCACGGCCAGTATAGGAGGAACGTT,0.175
7,TCATATAGGTAAATGCTAGGTGAAAGCCCGATCT,0.00437
8,GCTCGGACGACAAGGTCAGAGCTTTGTCCGTAGA,-0.78
9,CAAGCTAGGTCACGAAAGGTCAAAGTCGAATGAC,8.09
10,TAGGCTAGGTCATGGGCCAGTATACCACGCGAAC,0.324
11,GCAGACAGGTGAAACGCAGGTAAATCAGGGTGGC,-0.519
12,CCTTACGGGTCAAGGTTATTGCACGGGTGGTACG,0.262
13,ACTGACAGGTGATGAAGGTAACTCAGGCTATCAT,-0.445
14,CAAACTAGGTCATCGGAAGGTCAAAGTCCGCATG,5.44
15,CAAACTAGGTAACGAAAGGTCAAAGTCGAATGAC,6.74
16,TCTCGGAGGACCCGAAGGTCAGAGCTTTCCAGAG,-0.12
17,AACACAGGGTCATCGTAGGCCAGAGTACGCACAG,1.53
18,AGAATGAGGTTATTAAGATCCGGGAATTGCGGTC,-0.0229
19,TCATATAGGTAAATGCTAGATGAAAGTCCGATCT,-0.249
20,CCTGCTAGGTCATGGTAAGCTAATCTACAGTATG,0.0967

# Tested on: LXRb:RXRa (NR concentration 270 nM, RXRa partner concentration 90 nM)
# Assay: as above
# Method in brief: as §1
row,Sequence,PBM binding z-score
1,GGAACGAGGGCAAAGCTGATAGCATCTGTCGACG,-0.126
2,CCTAGCAGGACAATCTGGGTCACTCAAGGCTTGA,0.742
3,CGAACGAGGGCATGAGTCGATAGCAAATGCCGAT,-0.0412
4,TAGCCTAGGTCATGCGGGCCAGTAAAGTGTCGGC,1.66
5,CGTTACGGGTCACTGACAGGTTATAGCATTTGGA,3.8
6,AGAATCAGGTTACCAAAGATCAGGGAAACGCTTG,1.12
7,CCTACTGGGCCAAAAAGGTCATCGATGCCGATAA,4.33
8,ATATGTACGTTAAGGGTCATTCAGGTTGGTTCGC,4.2
9,TCTCGGAGGATACGAAGGTCAGAGCTTTCCAGAG,0.653
10,TCATATAGGTAAAGGTGAAAGTGGAACGATATGA,1.28
11,CCTGCTAGGTCAATGGCCAGCTAAAGCAGCTCGC,1.39
12,TCGGACAGGTGAAGGTAACTCAGGTACGCAGTCG,0.636
13,TCATATAGGTAAAACGTGAAAGTCGGTGTGGTAA,0.856
14,GCAGACAGGTGAAACGCAGGTAACTCACGGTGGC,-0.389
15,CGTCCAAGGTCAGAGAGGTCAGGGAATGCCGAGT,4.51
16,GCTCGGAGGACAAGCTCAGAGCTTTGTCCGTAGA,-0.784
17,TGTAGTTGGTCACGGAGGTCACACACGACGGGTA,3.09
18,CAAACTAGGTCAAGAGGTCACAGTCCGCTTCCCG,4.97
19,CAAACTAGGTCAAGAGGTCGAAGTCCGCTTCCCG,2.77
20,GCCTACGGGTCAAAGGTTATAGCATGAATAGAAT,5.59

row,Sequence,PBM binding z-score
1,TAGCCTAGGTCATGGGCCAGCATACCACGCGAAC,2.05
2,CGAACTGGGTCATCCAGGACAGTGAATACATTGA,1.9
3,CCAGACAGGTGAAAGATAACTCAGTCTGGTACGC,-0.0465
4,CCTACTGGGCCATCAGGTCATTGTTATCAACGTT,1.7
5,CGAACTAGGACAAGGACAGTGAATCTCCGCACGC,-0.655
6,CAGCCTAGGTCACGGCCAGTATAGGAGGAACGTT,2.7
7,TCATATAGGTAAATGCTAGGTGAAAGCCCGATCT,0.675
8,GCTCGGACGACAAGGTCAGAGCTTTGTCCGTAGA,0.912
9,CAAGCTAGGTCACGAAAGGTCAAAGTCGAATGAC,7.63
10,TAGGCTAGGTCATGGGCCAGTATACCACGCGAAC,2.18
11,GCAGACAGGTGAAACGCAGGTAAATCAGGGTGGC,-0.258
12,CCTTACGGGTCAAGGTTATTGCACGGGTGGTACG,2.96
13,ACTGACAGGTGATGAAGGTAACTCAGGCTATCAT,-0.455
14,CAAACTAGGTCATCGGAAGGTCAAAGTCCGCATG,4.82
15,CAAACTAGGTAACGAAAGGTCAAAGTCGAATGAC,6.41
16,TCTCGGAGGACCCGAAGGTCAGAGCTTTCCAGAG,0.902
17,AACACAGGGTCATCGTAGGCCAGAGTACGCACAG,4.44
18,AGAATGAGGTTATTAAGATCCGGGAATTGCGGTC,1.24
19,TCATATAGGTAAATGCTAGATGAAAGTCCGATCT,0.68
20,CCTGCTAGGTCATGGTAAGCTAATCTACAGTATG,1.86
